esBAF inh: Bmi1 luciferase reporter increase in mESCs, primary screen, esBAF inhibitor project, mouse ES cells, Bmi1 luciferase knock-in, single point. AID 602393, 2012. hit rate 2% among 350,000. 24 h; 100% = twice the neutral-well signal. reporter increase, % at 12.5 µM; in the data active = activation above about 40%; inconclusive = no clear call, values can overlap the other calls;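 also: 0% = median of the plate's neutral control wells and 100% = double that signal; a rise in the Bmi1 reporter signal indicates esBAF inhibition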
Statin myotox sup: suppressors of statin myotoxicity in C2C12 myotubes, primary screen, cell-based, single point, plate reader. C2C12 myotubes + simvastatin, ATP luminescence, 48 h; scaled: DMSO 0, geranylgeraniol control 100. rescue of ATP level, % at 7.49 µM. hit rate 0.78% among 330,000. AID 602340, 2012;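 active = mean ATP rescue above about 67%, or every replicate alone reaching that limit, limit read from the data, passing the limit was not always enough; inconclusive = no clear call, values can overlap the other calls; inactive = mean under the limit and some replicate under it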;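 also: myotubes were challenged with 10 µM simvastatin during compound exposure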
Wnt act: Wnt/beta-catenin pathway activators, primary screen, cell-based, plate reader, single point; hit rate 1.2% among 300,000; activation, % at 9.35 µM; AID 743398, 2014; Wnt/beta-catenin reporter cell assay, activator; in the data active = activation above about 30%, passing the limit was not always enough; inconclusive = no clear call, values can overlap the other calls;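 also: 0% = neutral control wells and 100% = positive control wells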
TRPM1 prom inh: inhibitors of MITF-dependent TRPM1 promoter reporter, primary screen, cell-based, SK-MEL-5, single point, luciferase. AID 488899, 2010. hit rate 0.83% among 330,000. inhibition, % at 12.5 µM. SK-MEL-5 TRPM1 promoter luciferase, 24 h;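 active = mean inhibition across replicates of 60% or more, whatever share of single replicates reaches that level; inconclusive = some that reach 60%, reason not given; inactive = mean inhibition across replicates below 60%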
LMP1 NFkB inh: EBV LMP1-driven NF-kappaB luciferase reporter inhibitors, primary screen, cell-based, luminescence, single point; inhibition, % at 12.5 µM; hit rate 0.69% among 350,000; LMP1-induced NF-kappaB luciferase reporter cells; in the data active = inhibition above about 41%; inconclusive = no clear call, values can overlap the other calls;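 also: 0% = neutral control wells and 100% = reference inhibitor control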
MITF act: activators of MITF-driven TRPM1 promoter reporter, primary screen, cell-based, SK-MEL-5, luciferase, single point | SK-MEL-5 TRPM1-promoter luciferase, 24 h; % of positive control, neutral wells = 0 | hit rate 0.75% among 300,000 | activation, % at 12.5 µM | AID 588334, 2011;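 active = mean activation of at least 80% with every replicate also reaching 80%; inconclusive = mean reaches 80% but some replicate falls short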;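 also: 0% = neutral control wells and 100% = parthenolide positive control wells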
Starred values were filed as active, the others as inactive. Hits are enriched below; roughly 4% of the tested compounds scored in any of these assays.

What do the screens show for `Cc1cc(C)n(-c2cccc(Cl)c2)c(=O)c1C#N`?
esBAF inh: 1; Statin myotox sup: 118*; Wnt act: -1; TRPM1 prom inh: -4; LMP1 NFkB inh: 1; MITF act: 4

How did CN(C)c1ccc(-c2ccnc3c2CC(C)(C(=O)Nc2cccc(C(F)(F)F)c2)O3)cc1 (configuration not stated) do in these assays?
Wnt act: -2

Results for C[C@H](CO)N1C[C@H](C)[C@@H](CN(C)Cc2ccncc2)Oc2ncc(C#CC3(O)CCCC3)cc2C1=O ?
esBAF inh: -4; Statin myotox sup: -10

How did O=C(Nc1cccc(Cl)c1)Nc1cccc(Cl)c1 do in these assays?
esBAF inh: 5; Wnt act: 4; TRPM1 prom inh: -45; LMP1 NFkB inh: -18; MITF act: 46

What do the screens show for `CCC1=C(c2ccc(C)cc2)S(=O)(=O)N=C1N1CCC(C(=O)NCCCN2CCCCC2C)CC1` (configuration not stated)?
esBAF inh: -1; Statin myotox sup: 115*; Wnt act: -1; TRPM1 prom inh: -10; LMP1 NFkB inh: 2; MITF act: 17

How did Cc1cc(C)c(S(=O)(=O)N2CCCC2)c(C)c1 do in these assays?
esBAF inh: 2; Statin myotox sup: 5; Wnt act: 1; TRPM1 prom inh: 6; LMP1 NFkB inh: -6

What do the screens show for `COc1ccccc1C(=O)N1C[C@@H]2[C@H](c3ccccc31)[C@H](CO)N2C(=O)C1CC1`?
esBAF inh: -5; Statin myotox sup: 3

What do the screens show for `CCOC(=O)c1c(C)oc2c(F)c(F)c(F)c(F)c2c1=O`?
esBAF inh: -9; Statin myotox sup: 3; Wnt act: -1; TRPM1 prom inh: 100*; LMP1 NFkB inh: 8; MITF act: -100

Results for O=c1cc(-c2ccc(O)cc2)oc2ccc3ccccc3c12 ?
esBAF inh: -82; Statin myotox sup: -82; Wnt act: -14; TRPM1 prom inh: 83*; LMP1 NFkB inh: -7; MITF act: -83

How did CN(C)CCCN(C(=O)c1ccc(S(=O)(=O)N2CCc3ccccc32)cc1)c1nc2ccc(Cl)cc2s1 do in these assays?
esBAF inh: -3; Statin myotox sup: -8; Wnt act: -6; TRPM1 prom inh: -5; LMP1 NFkB inh: 8; MITF act: 3

How did COc1ccc(N2C(=O)/C(=C/c3cccnc3)NC2=S)cc1 do in these assays?
Wnt act: 2; TRPM1 prom inh: 4; LMP1 NFkB inh: -3; MITF act: -4

How did O=C(c1cc(-c2cccc(O)c2)on1)N1CCCCC1 do in these assays?
esBAF inh: -17; Statin myotox sup: 4; Wnt act: 40*; TRPM1 prom inh: -56; LMP1 NFkB inh: -23; MITF act: 53

What do the screens show for `COCCN(C(=O)Cc1cccs1)c1nnc(-c2cccnc2)s1`?
esBAF inh: 4; Statin myotox sup: 7; Wnt act: 3; TRPM1 prom inh: -9; LMP1 NFkB inh: -8; MITF act: 8

What do the screens show for `COc1ccc(N(C(=O)CCl)C(C(=O)NCCc2ccccc2)c2cccs2)cc1Cl` (configuration not stated)?
Wnt act: 1; TRPM1 prom inh: 86*; LMP1 NFkB inh: 7; MITF act: -85

How did CSc1ccccc1OCc1cc(C(=O)N(C)CC2COCCO2)no1 (configuration not stated) do in these assays?
esBAF inh: 25; Statin myotox sup: 0; Wnt act: 25; TRPM1 prom inh: -20; LMP1 NFkB inh: -22; MITF act: 27

How did O=C(O)c1c(-c2ccccc2)oc2ccc(O)cc12 do in these assays?
esBAF inh: -1; Statin myotox sup: 1; Wnt act: 1; TRPM1 prom inh: 0; LMP1 NFkB inh: 9; MITF act: 0

What do the screens show for `COc1ccccc1CNC(=O)COc1ccccc1C`?
esBAF inh: 4; Statin myotox sup: -8; Wnt act: 3; TRPM1 prom inh: -6; LMP1 NFkB inh: 3

Results for COc1ccc(-c2ccc3c(=O)cc(-c4ccsc4)oc3c2)cn1 ?
esBAF inh: 7; Statin myotox sup: 14; Wnt act: -2; TRPM1 prom inh: -28; LMP1 NFkB inh: -11; MITF act: 33

What do the screens show for `COC(=O)[C@@H](C)NC(=O)c1ccc2oc(CCc3ccccc3)nc2c1`?
esBAF inh: 66*; Statin myotox sup: -2; Wnt act: 38*; TRPM1 prom inh: -78; LMP1 NFkB inh: -15

What do the screens show for `O=Cc1ccccc1OCCCOc1cccc2cccnc12`?
esBAF inh: 25; Statin myotox sup: 7; Wnt act: -3; TRPM1 prom inh: -25; LMP1 NFkB inh: -12; MITF act: 28

How did CCOC(=O)N1CCN(Cc2ccc(O)c3ncccc23)CC1 do in these assays?
Wnt act: -1

Results for O=C1NC(c2ccccc2Cl)=N/C1=C/c1ccco1 ?
Wnt act: 53*; TRPM1 prom inh: -64; LMP1 NFkB inh: -24; MITF act: 67

How did CCCCCCC(=O)c1c(C)[nH]c(C(=O)OCC)c1C do in these assays?
esBAF inh: 55*; Statin myotox sup: 5; TRPM1 prom inh: -16; LMP1 NFkB inh: -10

What do the screens show for `Oc1[nH]c2ccccc2c1N=Nc1ccccc1`?
esBAF inh: 52*; Wnt act: 28; TRPM1 prom inh: -22; LMP1 NFkB inh: -46; MITF act: 20

Results for O=C(NCC1CCCCC1)c1cc2ccccc2cc1O ?
esBAF inh: 54*; Statin myotox sup: 4; Wnt act: 17; TRPM1 prom inh: -29; LMP1 NFkB inh: -6; MITF act: 29

Results for Cc1onc(-c2c(F)cccc2Cl)c1C(=O)Nc1ccccc1N1CCOCC1 ?
esBAF inh: -2; Statin myotox sup: 16; Wnt act: -6; TRPM1 prom inh: 5; LMP1 NFkB inh: 11; MITF act: -10

What do the screens show for `Cc1noc(C)c1C(=O)N1CCCc2ccccc21`?
TRPM1 prom inh: 7; LMP1 NFkB inh: 9; MITF act: -8

What do the screens show for `COc1ccc(-n2ncc3c(N(C)C4CCCCC4)ncnc32)cc1`?
esBAF inh: -80; Statin myotox sup: -36; Wnt act: -14; TRPM1 prom inh: 59; LMP1 NFkB inh: 52*; MITF act: -59

Results for CS(=O)(=O)N1CCN(c2ccc(NC(=O)c3ccc([N+](=O)[O-])o3)cc2)CC1 ?
esBAF inh: 27; Statin myotox sup: 35; Wnt act: -6; TRPM1 prom inh: 75*; LMP1 NFkB inh: -53; MITF act: -74

What do the screens show for `Cc1sc2c(c1C)C(=O)NC(c1ccccc1F)N2` (configuration not stated)?
Wnt act: 32*; TRPM1 prom inh: -49; LMP1 NFkB inh: -28; MITF act: 33

High-throughput results (PubChem)
